Autofluor 339: intrinsic fluorescence of library compounds, ex339/em460 – biochemical, MLSMR library, data from DPM-DC assay, artefact control, profiling panel. actives 5.5% (n = 65,000). compound autofluorescence, ex339/em460 nm, NADH buffer; hits give high values; 1 = no-compound wells, NADH background. fluorescence fold increase at 10 µM. AID 709;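 active = at 10 µM, mean starting fluorescence two-fold or more over control wells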;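 also: signal is the first read of a kinetic run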
M1 antagonist: M1 muscarinic receptor (rat) antagonism | actives 3.4% (n = 64,000) | CHO-M1 cells, Fluo-4 calcium, ACh EC80 antagonist mode; hits give low values | P08482 | B-score at 10 µM;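 active = calcium fluorescence response, raw or row-and-column corrected B-score, differing from the plate sample mean either way at a set confidence level, mostly lower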
Target sequence (P08482 whole entry, looked up): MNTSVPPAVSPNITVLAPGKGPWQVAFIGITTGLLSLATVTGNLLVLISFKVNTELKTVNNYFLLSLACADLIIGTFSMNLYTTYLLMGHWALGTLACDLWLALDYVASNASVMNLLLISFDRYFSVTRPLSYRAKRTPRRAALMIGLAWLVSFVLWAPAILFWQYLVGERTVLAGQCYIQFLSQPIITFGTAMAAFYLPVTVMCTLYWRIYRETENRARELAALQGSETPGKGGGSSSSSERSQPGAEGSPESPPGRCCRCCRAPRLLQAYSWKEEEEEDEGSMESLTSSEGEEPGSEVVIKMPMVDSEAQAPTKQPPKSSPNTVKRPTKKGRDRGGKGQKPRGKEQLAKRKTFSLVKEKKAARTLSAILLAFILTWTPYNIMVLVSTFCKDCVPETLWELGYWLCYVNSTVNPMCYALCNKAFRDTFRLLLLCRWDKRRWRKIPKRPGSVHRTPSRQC
mHtt clearance: mutant huntingtin protein clearance; actives 0.42% (n = 47,000); inhibition, % at 1.5 µM; HeLa Exon1htt(103Q)mCFP, aggregate imaging; zero = plate's median compound well;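 active = inhibition of aggregate fluorescence above about 70%, also judged a hit by eye on the cell image, limit read from the data, passing the limit was not always enough; inconclusive = no rule stated for this call; inactive = not judged a hit on image review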;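 also: cells exposed to compound for three days before fixation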
A340 absorber: compound absorbs light at 340 nm; compound absorbance at 340 nm, fold over control; fold change at 10 µM; 65,000 tested, under 10 active; AID 708;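 active = at 10 µM dose, initial 340 nm absorbance at least 2 fold that of control wells; inactive = change under 2 fold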;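 also: initial absorbance extrapolated from kinetic A340 decline of NADH oxidation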
NADH coupling: blocks coupling enzymes of NAD/NADH assays. actives 0.02% (n = 65,000). coupled PK/LDH NADH assays, four targets. IC50, µM (top dose mostly 10 µM), without a hit: at the highest dose inhibition;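 active = single-dose screening hits from any of four coupled enzyme assays that gave an IC50 when retested across doses; inconclusive = no clear call, values can overlap the other calls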;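 also: the DPM-DC format reads NADH fluorescence rather than 340 nm absorbance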
M1 ag: M1 muscarinic receptor agonism; CHO-M1 cells, Fluo-4 calcium fluorescence, agonist mode; hits give high values; B-score at 10 µM; actives 3% (n = 64,000);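 active = fluorescence rise, raw or as B-score row- and column-corrected plate score, outside the 99.7% band of its plate's samples, either direction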
M1 antag conf: M1 muscarinic receptor (rat) antagonism, confirmed. shares compounds with M1 antagonist. CHO-M1 cells, Fluo-4 calcium, ACh EC80 antagonism; hits give low values. calcium response (max-min fluorescence) at 10 µM. actives 43% (n = 1,700);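 active = calcium response below the same-plate mean of wells given acetylcholine alone at its 80%-effect dose, minus 3 SD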;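 also: raw fluorescence intensity difference in arbitrary instrument units and not normalized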
mGluR4 antag: mGluR4 (human) activity, M1 antagonist secondary assay | CHO-mGluR4 calcium flux, Fluo-4 fluorescence, glutamate EC80; hits give low values | actives 0.9% (n = 1,700) | shares compounds with M1 antagonist | fluorescence response (max-min) at 10 µM;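 active = fluorescence response below the plate's average for near-maximal glutamate wells, less 3 SD of those wells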;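 also: raw unnormalized fluorescence span taken in the window right after glutamate addition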
* = called active by the depositor; ? = inconclusive; · = not tested or not shown. Only some compounds are listed: those with a hit (about 9.3% of all), similar ones and a draw of the others.

SMILES	Autofluor 339	M1 antagonist	mHtt clearance	A340 absorber	NADH coupling	M1 ag	M1 antag conf	mGluR4 antag
COc1cc2c(cc1OC)CN(Cc1cccs1)CC2	1.2	·	·	1.1	22%	·	·	·
CCN(CC)c1ccc(C2CC(=O)NC3=C2C(=O)CC(C)(C)C3)cc1 (configuration not stated)	1.1	-3.2*	·	1	6%	0.23	381*	252
O=C(c1ccccc1)N1CC(COc2ccccc2)OC(c2cccnc2)O1 (configuration not stated)	1	-4.3*	7	1	4%	-1.2	677	246
C(=N\n1cnnc1)/c1ccc(-c2ccccc2)cc1	1.2	-7.4*	·	0.99	8%	0.45	556	272
COc1ccc(-c2csc3ncnc(NCCN4CCOCC4)c23)cc1	1.1	-0.31	·	1	7%	0.84	·	·
Cc1cccc(NC(=O)CSc2nnnn2C)n1	·	·	-19	·	·	·	·	·
Cc1ccc(N2C(=O)c3ccc(C(=O)N4CCN(c5ccccc5F)CC4)cc3C2=O)cc1	1.1	0.21	·	1	2%	-0.15	·	·
CCOc1ccc(-c2nnn(CC(=O)N3CCCC3)n2)cc1OCC	·	·	-16	·	·	·	·	·
CN1CCN(C(=O)CCC(=O)c2ccc(F)cc2)CC1	0.96	0.0024	-59	0.98	6%	0.76	·	·
CCCCNC1C(CC)C(CCC)C(C#N)(C#N)C1(C#N)C#N (configuration not stated)	1	-0.28	34	0.99	2%	-0.3	·	·
CCOC(=O)c1ccc(NC(=O)c2c(O)c3ccccc3n(C)c2=O)cc1	1.1	-1.3	·	1.1	2%	2	·	·
CC(C)Oc1ccc(C(=O)Nc2ccc(N3CCCC3)cc2)cc1	1.3	-2.1*	-24	1.1	2%	-0.018	405*	249
CCOC(=O)CCn1cc(F)c(=O)n(Cc2ccccc2)c1=O	1.1	0.86	40	1	4%	-0.73	·	·
O=C(/C(=C/c1ccccc1)c1ccccc1)N1CCCCC1	·	·	-40	·	·	·	·	·
CS(=O)(=O)N(CC(=O)N1CCC(C(N)=O)CC1)c1ccc(Oc2ccccc2)cc1	1.1	-1.6*	·	1	7%	0.18	550	195
Cc1ccc(NC(=O)C2CCCN2S(=O)(=O)c2cccc3cccnc23)cc1F (configuration not stated)	1	0.96	·	0.99	2%	0.18	·	·
CCN1CCCC1CNC(=O)C1c2cc(OC)c(OC)cc2C(=O)N(C)C1c1cccnc1 (configuration not stated)	1.1	-0.083	·	1.1	2%	1.5	·	·
CCOC(=O)C1Cn2c(nc3c(c2=O)C2(CCCC2)Cc2ccccc2-3)S1 (configuration not stated)	1.3	1.1	36	1.1	5%	-0.72	·	·
COc1ccc(-c2ccc(OC)cc2C(=O)O)cc1	1.1	0.62	-33	1	2%	-0.58	·	·
Cc1cc(C)n(-c2nc3sc4c(c3c3nnc(SC(C)C)n23)CC(C)(C)OC4)n1	1.9	0.71	-30	1.1	3%	-0.7	·	·
Cc1ccc2occ(CN3CCN(c4ccccc4)CC3)c(=O)c2c1	0.99	-3.4*	-4	0.98	1%	1.1	508*	223
CN1CCN(S(=O)(=O)c2ccc(NC(=O)c3cccc(S(=O)(=O)N4CCCC4)c3)cc2)CC1	1	-16*	-54	1.1	8%	-0.36	43*	210
CN(C)CCNc1c2c(c(C#N)c3nc4ccccc4n13)CCCC2	1.5	-4.7*	21	1	4%	0.2	377*	245
CCCCN1CCc2c([nH]c3c(C)cccc23)C1=O	1.2	0.52	·	1	4%	-0.074	·	·
Cn1c(=O)c2c(SCc3cccnc3)nc(CC(C)(C)C)nc2n(C)c1=O	1	-0.84	·	0.99	3%	-0.34	·	·
SMILES	Autofluor 339	M1 antagonist	mHtt clearance	A340 absorber	NADH coupling	M1 ag	M1 antag conf	mGluR4 antag
O=S(=O)(c1ccccc1F)N(Cc1ccco1)Cc1nnc(-c2ccccc2Br)o1	1.1	0.87	19	1	3%	1.1	·	·
Brc1cccc(-c2nnc3n2CCCCC3)c1	1.1	-0.21	·	1	9%	-0.28	·	·
CCCCN(C)C(=O)C1CCN(C/C(C)=C/c2ccccc2)CC1	1.1	-4*	·	1	3%	-0.6	520*	222
Nc1c(-c2ccc(Cl)cc2)nnn1-c1ccccc1	1.1	-3.2*	-100	1	3%	0.41	642	180
CCCCOC(=O)c1ccc(OC(=O)c2cccnc2)cc1	1	-5.1*	9	0.97	9%	-0.09	620	266
O=c1c2ccccc2nnn1CSc1nnc(-c2cccc(S(=O)(=O)N3CCCCC3)c2)o1	1.1	-4.2*	-12	1.1	0%	1.7	366*	238
CC1CCN(CCc2nc3cc(NS(=O)(=O)c4ccccc4)ccc3n2C)CC1	1.1	-6*	21	0.97	5%	1.1	415*	262
c1ccc(CNc2ccc3c(c2)ncn3C2CCCCC2)nc1	1.1	-4.9*	18	1	1%	0.82	622	251
C=CCn1c(SCc2c(F)cccc2Cl)nnc1-c1ccco1	1.1	-0.11	26	0.99	7%	-0.43	·	·
O=c1cc(C23CC4CC(CC(C4)C2)C3)[nH][nH]1	1.1	-1.1	11	1	19%	-0.21	·	·
CCC1=NC(c2ccccc2OC)N(O)C1(C)C (configuration not stated)	1.1	-15*	16	1.1	0%	0.11	257*	189
Cc1cc(C(=O)N2CCN(C(c3ccccc3)c3ccccc3)CC2)on1	1.1	-1.3*	·	1.1	4%	-0.0029	361*	241
CCOC(=O)/C(C#N)=C(\N)C(C)C(=O)Nc1ccccn1 (configuration not stated)	1.1	-0.025	-2	1	8%	0.44	·	·
Cc1oc(-c2ccc(Cl)cc2)nc1CN1CCC(C(=O)N2CCN(c3ccccn3)CC2)CC1	1.2	-3.2*	·	1.1	4%	0.48	385	236
CC(=O)N1CCC2(CC1)C(C#N)=C(N)Oc1n[nH]c(CSc3ccc(C)cc3)c12	1	-2.4*	·	0.98	9%	-0.42	676	127*
CN(C)S(=O)(=O)c1cccc(CSc2cccc[n+]2[O-])c1	1.1	-2.2*	·	1	0%	0.77	666	184
CC(=O)OCCNc1cc(N2CCN(C)CC2)c2noc3c2c1C(=O)c1ccccc1-3	0.98	0.0093	·	0.99	4%	-0.53	·	·
CC(NC(=O)Nc1ccc(F)cc1F)c1ccncc1 (configuration not stated)	1.1	0.93	·	1.1	5%	-1.3	·	·

Screens as filed in PubChem BioAssay.
